# Data reported in PubChem BioAssay (NCI).
# “And” between values parts separate entries of the source, which are not always exact repeats. Equal values may be shown once. About 83,000 compounds went through this panel and 20% of them were active in at least one assay; those are over-represented in the sample as a whole.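 Plates (96-well) were seeded with cells, treated with compound at one concentration, and incubated for 48 hours before percent growth was determined.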 The source made the active and inactive calls. The calls were made as follows: active = growth percent below 10; inactive = the rest.
# System: MDA-MB-468 breast
# Experiment: NCI-60 one-dose screen, 48 h (100 = growth as untreated, 0 = no growth, -100 = all killed)
# Settings: 10 µM unless noted
row,SMILES,growth
1,O=C(CCCC1CCCCC1)OCC(Cl)(Cl)Cl,113% (inactive)
2,Cc1cc(NC(=O)NCCOc2ccc(N3C(N)=NC(N)=NC3(C)C)cc2Cl)ccc1S(=O)(=O)F,29% (inactive)
3,CCOC(=O)/C(C#N)=C/c1ccc(N(CCCl)CCCl)cc1,64.2% (inactive)
4,O=C(CC1(O)C(=O)N(Cc2ccccc2)c2ccc(F)cc21)c1ccc(C(=O)NCC2CCC3(CC2)OOC2(CCCCC2)OO3)cc1 (stereo not given),-41.8% (active)
5,C[C@]12CC[C@H]3[C@@H](C[C@@H]4SC(Nc5ccccc5)=N[C@@]45C/C(=N/O)CC[C@]35C)[C@@H]1CCC2=O,59.9% (inactive)
6,O=P(O)(Nc1ccccc1)Nc1ccccc1,90.2% (inactive)
7,O=[N+]([O-])c1cc(Cl)c(Cl)cc1Cl,102% (inactive) and 104% (inactive)
8,COc1cc(/C=C\c2cc(OC)c(OC)c(OC)c2)cc(N/C=C\C(=O)c2ccc(OC(F)(F)F)cc2)c1OC,27.2% (inactive)
9,COc1cc2c(cc1OCc1ccccc1)C(CC(C)C)=[N+](C)CC2,2.12% (active)
10,CCOC(=S)S[C@H]1C[C@@H]2[C@H](CC[C@]3(C)C(=O)CC[C@@H]23)[C@@]2(C)CCC(=O)C=C12,101% (inactive)
11,COC(=O)[C@@H](C)C[C@H](Cc1ccccc1)NC(=O)c1nc([C@@H](C[C@H](C(C)C)N(C)C(=O)[C@@H](NC(=O)[C@H]2C[C@H](O)CCN2C)C(C)C)OC(C)=O)sc1C(C)C,-0.0807% (active)
12,Cc1ccc(C(=O)OC(C(=O)O)C(OC(=O)c2ccc(C)cc2)C(=O)O)cc1 (stereo not given) (tested in a mixture with another compound),-12.2% (active)
13,ClCCN(CCCl)c1nc(Cl)c(C2CC(c3ccc(Cl)cc3)=NN2c2cc(Cl)cc(Cl)c2)s1 (stereo not given),112% (inactive)
14,c1ccc(CCN2CCCCC2)nc1,107% (inactive)
15,Clc1cccc(N2COOC3(OOC2)C2CC4CC(C2)CC3C4)c1,77.7% (inactive)
16,CCC1([N+](=O)[O-])COP(=O)(NCc2cccnc2)OC1 (stereo not given),104% (inactive)
17,O=C1C2CCC1C(N1CCCC1)CC2 (stereo not given),105% (inactive)
18,COc1cc([N+](=O)[O-])c2nc(C)ccc2c1[N+](=O)[O-],-9.11% (active)
19,O=C(O)c1cccc(CCl)c1,105% (inactive)
20,COC12CC3(C)C(C4=CC(=O)OC4)CCC3(O)C3CCC4=CC(=O)CCC4(CO1)C32 (stereo not given),101% (inactive)

row,SMILES,growth
1,CC[C@H](C)[C@H](NC(=O)[C@H]1CCCCN1C)C(=O)N(C)[C@H](CCc1nc(C(=O)N[C@@H](Cc2ccccc2)C[C@H](C)C(=O)OC)cs1)C(C)C,35% (inactive)
2,CC(C)(NC(=O)c1nn(CCCCCF)c2ccccc12)c1ccccc1,93.9% (inactive)
3,c1ccc([As]=[As]c2ccccc2)cc1 (stereo not given),-55.7% (active)
4,CCCCCN(CCCCC)CC(O)c1cc(Cl)ccc1OC (stereo not given),57.7% (inactive)
5,C[CH2][Pb]([CH2]C)([CH2]C)[O]C(=O)COc1ccccc1,9.74% (active)
6,CC(=O)O[C@H](C[C@H](C(C)C)N(C)C(=O)[C@@H](NC(=O)[C@H]1CCCCN1C)C(C)(C)C)c1nc(C(=O)N[C@@H](Cc2ccccc2)C[C@H](C)C(=O)O)cs1,4.72% (active)
7,O=NN1CCCc2cccc(O)c21,67.7% (inactive)
8,C[C@@H]1C/C=C\C(=O)O[C@H](/C=C/C#C/C=C/C(C)(C)[C@@H](O)c2cccc(O)c2Br)[C@@H](C)/C=C/[C@H](C)C[C@H](OC(N)=O)C1,33.6% (inactive)
9,Cc1cc(N(CCCl)CCCl)ccc1/C=N\NC(=O)c1ccncc1,-45.6% (active)
10,C[Se]C(=O)c1ccccc1OC(C)=O,45% (inactive)
11,Cc1ccc(S(=O)(=O)F)cc1C(=O)O,92.5% (inactive)
12,CN1[C@@H](CC(=O)c2ccccc2)CCC[C@H]1CC(=O)c1ccccc1,101% (inactive)
13,CCOP(=O)(OCC)/C(C#N)=C/c1ccc(Br)cc1,101% (inactive)
14,O=[N+]([O-])c1ccc(N2CCOCC2)c2c1no[n+]2[O-],2.62% (active)
15,CCOC(=O)[C@@H](C)C[C@H](Cc1ccccc1)NC(=O)c1csc([C@@H](C[C@H](C(C)C)N(C)C(=O)[C@H](CC)NC(=O)[C@H]2CCCCN2C)OC(C)=O)n1,32.5% (inactive)
16,CC(=O)c1cccc(S(=O)(=O)F)c1,93.6% (inactive)
17,CC(=O)O[C@H](C[C@H](C(C)C)N(C)C(=O)[C@@H](NC(=O)[C@H]1CCCCN1C)C(C)C)c1cccc(C(=O)N[C@@H](Cc2ccccc2)C[C@H](C)C(=O)O)n1,20.9% (inactive)
18,CC(=O)[O][Hg][c]1c(N)c(C)cc(C)c1F,-26.7% (active)
19,CNC(=O)O/N=C(/C)c1ccc(Cl)cc1,105% (inactive)
20,OCCNC1CCCCC1,109% (inactive)
